Source: PubChem BioAssay AID493243 (Broad Institute, 2011)
Active and inactive are the calls of the source. The rule behind the calls is not given here.

Experiment: compounds quenching green fluorescent protein signal – biochemical, plate reader, dry powder, artefact control, dose response (AID 493243)
Conditions: GFP fluorescence counter-screen; series mostly up to 35 µM
In the case of `Cn1nc(-c2ccccn2)nc2c(=O)n(C)c(=O)nc1-2`, the AC50 is reported as 0.752 µM (active).
In the case of `Cc1ccccc1-n1ncc2c([N+](=O)[O-])cc([N+](=O)[O-])cc21`, the AC50 is reported as 9.4 µM (active).
In the case of `Cc1oc2c(c1C(=O)NCc1ccccn1)C(=O)c1ccccc1C2=O`, the AC50 is reported as 1.04 µM (active).
In the case of `Cc1oc2c(c1C(=O)NCc1cccnc1)C(=O)c1ccccc1C2=O`, the AC50 is reported as 3.57 µM (active).
With `Nc1cn(-c2ccccc2)nc1-c1ccc(F)cc1` the AC50 was “inactive”.
